# Assay results published in PubChem BioAssay (NCATS).
# Inconclusive results are not listed. Active and inactive are the calls of the source. Unless noted, calls follow the shape of the dose curve; as a rule, active = well fitted curve in the direction sought with a large enough effect; inconclusive = small, poorly fitted or top-dose-only effect, or another doubt; inactive = no such curve, though single readings can be large; an effect the other way counts as inactive or inconclusive.
# Tests used:
# [1] = target: Cytochrome P450 2C19 (Homo sapiens) (UniProt P33261); assay: qHTS for inhibitors of CYP2C19 against the NCATS DSHEA and TCM libraries (AID 1919974);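 also: luminescence from luciferin released by CYP2C19 oxidation of a pro-luciferin substrate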; also: potency is read from the fitted curve at half-maximal effect
# How it was run: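 Read-out is luminescence after P450-Glo detection (30 min, RT). Before that: 15 min compound–enzyme preincubation, then 30-45 min reaction with 1x NADPH regeneration solution, substrate concentration isoform-specific.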
# [2] = KB-3-1 P-gp reporter qHTS against the NCATS DSHEA and TCM libraries (AID 1919975); also: 0% is about no effect
# How it was run: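 CellTiter-Glo luminescence viability readout; KB-3-1 parental cells, 500/well, attached ~4 h, then compound for ~72 h, 37C, 5% CO2. Bortezomib intraplate control.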
# [3] = KB-8-5-11 P-gp reporter qHTS against the NCATS DSHEA and TCM libraries (AID 1919977); also: 0% is about no effect
# Text: (§1) Assay Development and Screening Technology Laboratory (ADST)
# (§2) National Center for Advancing Translational Sciences (NCATS), Rockville, MD
# (§3) National Institute of Health (NIH), Bethesda, Maryland
# (§4) Dietary Supplements and Natural Products have minor oversight of their safety and efficacy. We assembled a collection of Dietary Supplements and Natural Products (DSNP) as well as Traditional Chinese Medicinal (TCM) Plant extracts, which were screened against an in vitro panel of assays, including a liver cytochrome p450 enzyme panel, CAR/PXR signaling pathways, and P-gp transporter assays, to assess their activity. This pipeline facilitated the interrogation of Natural Product-Drug Interaction (NaPDI) through prominent metabolizing pathways. In addition, we compared the activity profiles of the DSNP/TCM substances with those of an approved drug collection. Many of the approved drugs have well-annotated mechanisms of action (MOA) while the MOAs for most of the DSNP and TCM samples remain unknown. Based on the premise that compounds with similar activity profiles tend to share similar targets or MOA, we clustered the library activity profiles to identify overlap with the NCATS Pharmaceutical Collection to predict the MOAs of the DSNP/TCM substances. Overall, we highlight four significant bioactivity profiles (measured by p-values) as examples of this prediction. To assess broad cytotoxicity, we employed screening against a HepG2 cell line. In addition, transporter-mediated drug interactions are utilized in the characterization of DDIs using a P-glycoprotein (P-gp) assays. To profile potential P-gp activity, a differential cell viability was measured against two cell lines: a parental KB-3-1 human cervical adenocarcinoma cell line and the drug-resistant subline KB-8-5-11 that overexpresses P-gp.
# (§5) To this end, we profiled both collections for potential CAR and/or PXR activity, employing a previously published 1536-well qHTS assay.
# (§6) [1] Lee TD, et al. A High-Throughput Screen of a Library of Therapeutics Identifies Cytotoxic Substrates of P-glycoprotein. Mol Pharmacol. Nov 2019;96(5):629-640. doi:10.1124/mol.119.115964
# (§7) PROTOCOL TABLE (as described by Inglese J, Shamu CE and Guy RK. 2007)
# (§8) SEQUENCE No. (e.g., 1, 2, 3, etc.); PARAMETER (e.g., Cells, Incubation, Reagent, etc.); VALUE; DESCRIPTION.
# 1; Cells; 5 uL; KB-8-5-11 cells, white solid-bottom tissue treated Greiner plate.
# 2; Incubation; 4 hrs; 37C, 95% humidity, 5% CO2.
# 3; Compounds and control; 23 nL; Kalypsis pin tool (Wako USA) equipped with a 1536-well pin head to transfer to the assay plates.
# 4; Incubation; 72 hrs; 37C, 95% humidity, 5% CO2.
# 5; Reagent; 2.5 uL; CellTiter-Glo.
# 6; Centrifuge; 1000 RPM; 15 seconds.
# 7; Incubation; 30 min; room temperature.
# 8; Read; Luminescence; ViewLux plate reader. […]
# [4] = qHTS Counterscreen for compound interference against the NCATS DSHEA and TCM libraries (AID 1919978); settings: firefly luciferase detection reagent interference, luminescence;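 also: compounds preincubated with 1 µM D-luciferin or buffer before detection reagent; % of control where 0% means no effect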
# How it was run: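 Luminescence counterscreen for detection-kit interference: compounds at 19.5 nM–39.8 uM final, 15 min RT with 1 uM D-luciferin or buffer only; detection reagent added, 30 min RT, then read.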
# [5] = Dual reporter qHTS for agonist of Pregnane X Receptor (hPXR) against the NCATS DSHEA and TCM libraries: Fluorescence readout (AID 1920058); also: 0% is about no effect
# Text: as §1, §2, §3, §4, §5, §6
# For PXR luciferase reporter gene assays, we used hPXR-LucHepG2cells provided by Dr. Taosheng Chen (Department of Chemical Biology and Therapeutics, St. Jude Children's Research Hospital). Cells were cultured in EMEM supplemented with 10% fetal bovine serum, 100U/mL penicillin and 100ug/mL streptomycin, and 500ug/mL of geneticin.
# as §7, §8
# 1; Cells; 5 uL; hPXR-LucHepG2; white solid-bottom Greiner plate. […]
# (§9) 8; Read; Fluorescence; ViewLux plate reader. […]
# (§10) 11; Read; Luminescence; ViewLux plate reader. […]
# [6] = target: Nuclear receptor subfamily 1 group I member 2 (Homo sapiens) (UniProt O75469); assay: Dual reporter qHTS for agonist of Pregnane X Receptor (hPXR) against the NCATS DSHEA and TCM libraries: Luminescence readout (AID 1920059); also: 0% is about no effect
# Text: as §1, §2, §3, §4, §5
# [1] […]
# as §9, §10
# [7] = target: Nuclear receptor subfamily 1 group I member 2 (Homo sapiens) (UniProt O75469); assay: Dual reporter qHTS for antagonist of Pregnane X Receptor (hPXR) against the NCATS DSHEA and TCM libraries: Luminescence Readout (AID 1920060);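 also: HepG2 cells carrying hPXR luciferase reporter stimulated with rifampicin at 2 µM; 0% is about no effect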
# How it was run: (§11)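 HepG2 hPXR-Luc, 2000 cells/well, charcoal-stripped FBS medium; 5 h attach; RIF 2 uM final; 24 h 37C/5% CO2; CellTiter-Fluor 1 h, fluor 405/540; ONE-Glo 30 min RT, lum.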
# [8] = Dual reporter qHTS for antagonist of Pregnane X Receptor (hPXR) against the NCATS DSHEA and TCM libraries: Fluorescence Readout (AID 1920061); also: 0% is about no effect
# How it was run: as §11
# [9] = qHTS drug screen for cell cycle checkpoint inhibitors in PARPi-resistant BRCA-mutant ovarian cancer cell lines. (AID 1963452; calls by dose curve; also: potency is read from the fitted curve at half-maximal effect); settings: PEO1/OlaR viability, CellTiter-Glo luminescence, 96 h; for Z-AUC: stronger effect = lower value
# How it was run: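 PEO1, PEO4 and PEO1/OlaR ovarian cancer cells, 600 per well, exposed 96 h at 37C to a dilution series. Viability read by CellTiter-Glo luminescence, normalized to DMSO and empty wells; activity summarized as Z-AUC.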
# [10] = target: Cytochrome P450 1A2 (Homo sapiens) (UniProt P05177); assay: qHTS for inhibitors of CYPIA2 against the NCATS DSHEA and TCM libraries (AID 1919976);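 also: light from luciferin formed by CYP1A2 from a pro-luciferin substrate; series mostly up to about 37 µM; % is scaled to controls: 0 for no effect and ±100 for the full control effect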
# Text: as §1, §2, §3
# as §4, with “Based on the premise that compounds with similar activity profiles tend to share similar targets or MOA, we clustered the library activity profiles to identify overlap with the NCATS Pharmaceutical Collection to predict the MOAs of the DSNP/TCM substances.” left out, “To assess broad cytotoxicity, we employed screening against a HepG2 cell line. In addition, transporter-mediated drug interactions are utilized in the characterization of DDIs using a P-glycoprotein (P-gp) assays.” left out, “P-gp. […]” for “P-gp.”
# 9; Read; Luminescence; ViewLux plate reader. […]
# [11] = measured here: PEO1 parental Z-AUC
# Sequence of Cytochrome P450 2C19 (Homo sapiens) (P33261 whole entry, looked up, canonical isoform): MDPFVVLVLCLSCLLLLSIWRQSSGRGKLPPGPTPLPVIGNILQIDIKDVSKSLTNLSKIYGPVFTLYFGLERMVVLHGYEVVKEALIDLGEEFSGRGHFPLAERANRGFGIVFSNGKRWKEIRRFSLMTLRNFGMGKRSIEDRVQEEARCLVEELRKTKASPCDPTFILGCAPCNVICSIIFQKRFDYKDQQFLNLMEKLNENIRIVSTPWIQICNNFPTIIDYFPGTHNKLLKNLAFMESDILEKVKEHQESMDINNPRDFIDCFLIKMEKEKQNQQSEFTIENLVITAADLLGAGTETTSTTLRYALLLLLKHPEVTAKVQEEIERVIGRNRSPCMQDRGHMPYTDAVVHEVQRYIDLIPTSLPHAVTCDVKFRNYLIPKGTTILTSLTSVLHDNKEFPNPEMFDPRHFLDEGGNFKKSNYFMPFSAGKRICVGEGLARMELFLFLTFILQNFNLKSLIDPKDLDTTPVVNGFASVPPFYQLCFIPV
# Sequence of Nuclear receptor subfamily 1 group I member 2 (Homo sapiens) (O75469 whole entry, looked up): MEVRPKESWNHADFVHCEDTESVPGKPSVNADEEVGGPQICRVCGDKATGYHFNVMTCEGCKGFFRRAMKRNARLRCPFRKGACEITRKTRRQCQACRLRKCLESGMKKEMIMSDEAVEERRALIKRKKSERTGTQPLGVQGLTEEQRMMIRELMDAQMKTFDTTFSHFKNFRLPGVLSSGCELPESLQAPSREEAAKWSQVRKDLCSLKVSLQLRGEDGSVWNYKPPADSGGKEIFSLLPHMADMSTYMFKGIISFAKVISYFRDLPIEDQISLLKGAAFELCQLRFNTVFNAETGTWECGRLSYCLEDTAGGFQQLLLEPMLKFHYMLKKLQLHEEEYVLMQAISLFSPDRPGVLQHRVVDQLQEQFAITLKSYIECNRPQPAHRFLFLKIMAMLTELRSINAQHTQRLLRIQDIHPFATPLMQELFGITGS
# Sequence of Cytochrome P450 1A2 (Homo sapiens) (P05177 whole entry, looked up): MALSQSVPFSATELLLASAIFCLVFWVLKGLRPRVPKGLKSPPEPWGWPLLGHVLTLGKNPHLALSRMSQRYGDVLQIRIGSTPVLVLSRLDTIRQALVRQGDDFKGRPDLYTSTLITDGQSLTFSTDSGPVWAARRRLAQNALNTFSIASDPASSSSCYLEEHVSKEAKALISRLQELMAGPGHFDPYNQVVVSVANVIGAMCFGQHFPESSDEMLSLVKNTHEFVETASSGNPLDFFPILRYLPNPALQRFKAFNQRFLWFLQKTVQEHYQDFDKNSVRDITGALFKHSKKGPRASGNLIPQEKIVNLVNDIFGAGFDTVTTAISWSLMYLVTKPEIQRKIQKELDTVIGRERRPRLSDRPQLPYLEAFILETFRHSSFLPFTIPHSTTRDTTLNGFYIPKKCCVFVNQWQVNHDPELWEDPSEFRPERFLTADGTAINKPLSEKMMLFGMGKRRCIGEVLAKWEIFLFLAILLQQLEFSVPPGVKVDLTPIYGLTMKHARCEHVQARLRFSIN
smiles,measurement,setting,value
COC1=CC(=O)O[C@@H](/C=C/c2ccccc2)C1,Potency,[1],14.1 µM (active)
same,outcome,[2],inactive
same,outcome,[3],inactive
same,max response,[4],-0.203% (inactive)
same,outcome,[5],inactive
same,outcome,[6],inactive
same,outcome,[7],inactive
same,outcome,[8],inactive
C=C[C@H]1CN2CC[C@H]1C[C@@H]2[C@@H](O)c1ccnc2ccccc12,Z-AUC,[9],1.32 (inactive)
same,Z-AUC,[9]; [11],0.858
same,Z-AUC,[9]; measured here: PEO4 Z-AUC,1.06
O=Cc1ccco1,Potency,[1],6.31 µM (active)
same,outcome,[2],inactive
same,outcome,[3],inactive
same,max response,[4],-3.87% (inactive)
same,outcome,[5],inactive
same,outcome,[7],inactive
same,outcome,[8],inactive
CC(=O)c1c(O)c(C)c(O)c(Cc2c(O)c3c(c(C(=O)/C=C/c4ccccc4)c2O)OC(C)(C)C=C3)c1O,Z-AUC,[9],1.03 (inactive)
same,Z-AUC,[9]; [11],0.667
same,Z-AUC,[9]; measured here: PEO4 Z-AUC,0.636
CCOc1ccccc1-n1c(C(C)N2CCN(C(=O)COc3ccc(Cl)cc3)CC2)nc2ccccc2c1=O (stereo not given),Z-AUC,[9],0.23 (inactive)
same,Z-AUC,[9]; [11],0.347
same,Z-AUC,[9]; measured here: PEO4 Z-AUC,-0.0275
O=C/C=C/c1ccccc1,outcome,[2],inactive
same,outcome,[10],inactive
same,outcome,[3],inactive
same,max response,[4],1.86% (inactive)
same,outcome,[5],inactive
same,outcome,[6],inactive
same,outcome,[7],inactive
same,outcome,[8],inactive
C[C@]12CC[C@H]3[C@@H](CC[C@@]45O[C@@H]4C(O)=C(C#N)C[C@]35C)[C@@H]1CC[C@@H]2O,Z-AUC,[9],0.0842 (inactive)
same,Z-AUC,[9]; [11],0.943
same,Z-AUC,[9]; measured here: PEO4 Z-AUC,0.794
C/C(=C\c1csc(C)n1)[C@@H]1C[C@@H]2O[C@]2(C)CCC[C@H](C)[C@H](O)[C@@H](C)C(=O)C(C)(C)[C@@H](O)CC(=O)O1,Potency,[9],0.0078 µM (active)
same,Z-AUC,[9]; [11],-2.7
same,Z-AUC,[9]; measured here: PEO4 Z-AUC,-2.48
CNC(C)C(O)c1ccc(O)cc1 (stereo not given),Potency,[1],inactive
same,outcome,[2],inactive
same,outcome,[10],inactive
same,outcome,[3],inactive
same,max response,[4],-3.49% (inactive)
same,outcome,[5],inactive
same,outcome,[6],inactive
same,outcome,[8],inactive
C/C(O)=C(\C#N)C(=O)Nc1cc(Br)ccc1Br,Z-AUC,[9],-0.13 (inactive)
same,Z-AUC,[9]; [11],0.336
same,Z-AUC,[9]; measured here: PEO4 Z-AUC,0.627
CC1=C2C[C@H]3[C@@H](CC=C4C[C@@H](O)CC[C@@]43C)[C@@H]2CC[C@]12O[C@@H]1C[C@H](C)CN[C@H]1[C@H]2C,Z-AUC,[9],-0.41 (inactive)
same,Z-AUC,[9]; [11],-0.348
same,Z-AUC,[9]; measured here: PEO4 Z-AUC,-0.0838
COc1cc(C)[nH]c(=O)c1CNC(=O)c1c(C)n([C@H](C)C2CCOCC2)c2ccccc12,Z-AUC,[9],0.466 (inactive)
same,Z-AUC,[9]; [11],0.504
same,Z-AUC,[9]; measured here: PEO4 Z-AUC,0.135
